In publication PMC7862700, “An all-to-all approach to the identification of sequence-specific readers for epigenetic DNA modifications on cytosine”:

Experiments:
Assay in all cases: DAPPL (digital affinity profiling via proximity ligation, sequencing); 10 mM Tris-HCl pH 7.5, 50 mM NaCl, 1 mM DTT, 4% glycerol, room temperature, 30 min; GST-TFs on glutathione beads, 16-mer random dsDNA library, 0.1% formaldehyde crosslink after washing; high values mean tight binding
FLI1 = biological target: T1, FLI1 (Homo sapiens, UniProt Q01543 1-452); settings: protein: recombinant; tags: N-terminal GST; dsDNA, one strand shown
T1 sequence: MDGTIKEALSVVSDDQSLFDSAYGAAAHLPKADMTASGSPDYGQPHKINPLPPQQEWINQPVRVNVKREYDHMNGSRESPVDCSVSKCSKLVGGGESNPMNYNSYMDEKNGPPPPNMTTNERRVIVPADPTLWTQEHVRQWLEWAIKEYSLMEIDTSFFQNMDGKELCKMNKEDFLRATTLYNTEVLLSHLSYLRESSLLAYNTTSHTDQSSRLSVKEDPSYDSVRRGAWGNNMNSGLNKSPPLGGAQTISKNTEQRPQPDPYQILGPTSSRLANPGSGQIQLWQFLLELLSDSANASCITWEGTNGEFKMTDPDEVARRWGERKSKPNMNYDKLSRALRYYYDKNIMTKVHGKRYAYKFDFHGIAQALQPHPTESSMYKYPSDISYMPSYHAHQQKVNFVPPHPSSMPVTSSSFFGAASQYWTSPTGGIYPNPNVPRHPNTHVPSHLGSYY
Procedure, shortened: (§1)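 GST fusions of human transcription factors were expressed in yeast and captured with glutathione beads. Once given DNA barcodes and pooled alongside a tag-only sample, they were incubated for 30 min at room temperature with 200 nmole of a random double-stranded 16-mer DNA library in Tris/NaCl/DTT/glycerol buffer, then washed, crosslinked (0.1% formaldehyde), proximity-ligated, PCR-amplified and sequenced on an Illumina NextSeq500. The binding signal of each hexamer is its read frequency for a factor divided by its frequency for the tag-only sample.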

ELK1 = biological target: T2, ELK1 (Homo sapiens, UniProt P19419 1-428); settings: protein: recombinant; tags: N-terminal GST; dsDNA, one strand shown
T2 sequence: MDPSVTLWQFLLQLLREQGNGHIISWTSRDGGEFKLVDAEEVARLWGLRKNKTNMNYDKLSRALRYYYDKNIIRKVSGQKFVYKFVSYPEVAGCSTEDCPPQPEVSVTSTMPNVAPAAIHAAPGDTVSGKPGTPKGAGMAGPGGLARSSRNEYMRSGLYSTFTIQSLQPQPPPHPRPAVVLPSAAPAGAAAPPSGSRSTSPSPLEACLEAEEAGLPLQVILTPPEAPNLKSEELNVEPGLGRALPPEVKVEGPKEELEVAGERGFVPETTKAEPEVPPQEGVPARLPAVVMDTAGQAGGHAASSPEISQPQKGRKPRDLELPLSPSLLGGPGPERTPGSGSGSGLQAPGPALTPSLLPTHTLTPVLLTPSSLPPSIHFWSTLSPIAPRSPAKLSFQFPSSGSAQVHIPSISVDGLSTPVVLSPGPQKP
Procedure, shortened: as §1

GABPA = biological target: T3, GABPA (Homo sapiens, UniProt Q06546 1-454); settings: protein: recombinant; tags: N-terminal GST; dsDNA, one strand shown
T3 sequence: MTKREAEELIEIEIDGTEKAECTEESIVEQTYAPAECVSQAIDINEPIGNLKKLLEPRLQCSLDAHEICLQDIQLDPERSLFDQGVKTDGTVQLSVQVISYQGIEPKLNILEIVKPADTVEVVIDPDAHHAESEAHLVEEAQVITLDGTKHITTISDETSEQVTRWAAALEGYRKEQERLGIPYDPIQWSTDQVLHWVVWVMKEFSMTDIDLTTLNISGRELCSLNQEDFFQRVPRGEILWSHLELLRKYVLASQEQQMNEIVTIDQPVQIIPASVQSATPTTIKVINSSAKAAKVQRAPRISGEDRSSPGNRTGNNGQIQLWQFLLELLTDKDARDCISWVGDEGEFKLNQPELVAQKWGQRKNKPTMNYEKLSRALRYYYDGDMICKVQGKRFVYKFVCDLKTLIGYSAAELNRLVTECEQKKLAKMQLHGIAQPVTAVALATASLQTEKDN
Procedure, shortened: as §1

ERG = biological target: T4, ERG (Homo sapiens, UniProt P11308 1-479); settings: protein: recombinant; tags: N-terminal GST; dsDNA, one strand shown
T4 sequence: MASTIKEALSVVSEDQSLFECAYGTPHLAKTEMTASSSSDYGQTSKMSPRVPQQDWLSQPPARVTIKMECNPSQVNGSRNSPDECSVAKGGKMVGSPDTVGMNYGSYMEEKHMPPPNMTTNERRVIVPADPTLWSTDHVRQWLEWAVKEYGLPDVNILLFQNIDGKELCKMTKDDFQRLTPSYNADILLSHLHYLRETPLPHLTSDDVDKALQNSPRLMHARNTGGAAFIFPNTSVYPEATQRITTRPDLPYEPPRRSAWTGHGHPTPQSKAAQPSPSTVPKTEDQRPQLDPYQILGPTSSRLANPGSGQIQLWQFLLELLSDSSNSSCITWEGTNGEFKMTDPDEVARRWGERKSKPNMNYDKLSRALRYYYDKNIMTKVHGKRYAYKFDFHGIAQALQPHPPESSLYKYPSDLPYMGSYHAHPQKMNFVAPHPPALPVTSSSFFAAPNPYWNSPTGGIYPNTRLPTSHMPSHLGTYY
Procedure, shortened: as §1

ELF1 = ELF1 (Homo sapiens, UniProt P32519 1-619); settings: protein: recombinant; tags: N-terminal GST; dsDNA, one strand shown
Chain of ELF1 (P32519 whole entry): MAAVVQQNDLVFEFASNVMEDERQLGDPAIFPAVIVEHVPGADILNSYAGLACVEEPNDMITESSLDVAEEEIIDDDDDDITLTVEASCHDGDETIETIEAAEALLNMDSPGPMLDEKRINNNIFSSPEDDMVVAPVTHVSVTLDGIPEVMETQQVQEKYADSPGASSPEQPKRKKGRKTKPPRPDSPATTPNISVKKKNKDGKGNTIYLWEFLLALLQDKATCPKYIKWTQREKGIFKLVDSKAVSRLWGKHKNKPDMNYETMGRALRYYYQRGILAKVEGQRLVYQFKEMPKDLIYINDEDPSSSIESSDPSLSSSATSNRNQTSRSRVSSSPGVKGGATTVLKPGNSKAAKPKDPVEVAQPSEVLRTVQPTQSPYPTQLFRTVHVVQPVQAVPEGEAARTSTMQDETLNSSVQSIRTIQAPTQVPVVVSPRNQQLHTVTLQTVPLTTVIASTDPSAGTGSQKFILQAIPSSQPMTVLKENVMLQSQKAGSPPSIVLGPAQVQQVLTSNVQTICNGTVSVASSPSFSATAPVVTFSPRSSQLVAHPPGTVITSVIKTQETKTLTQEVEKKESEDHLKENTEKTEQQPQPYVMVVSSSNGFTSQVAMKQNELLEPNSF
Procedure, shortened: as §1

EHF = biological target: T5, EHF (Homo sapiens, UniProt Q9NZC4 1-300); settings: protein: recombinant; tags: N-terminal GST; dsDNA, one strand shown
T5 sequence: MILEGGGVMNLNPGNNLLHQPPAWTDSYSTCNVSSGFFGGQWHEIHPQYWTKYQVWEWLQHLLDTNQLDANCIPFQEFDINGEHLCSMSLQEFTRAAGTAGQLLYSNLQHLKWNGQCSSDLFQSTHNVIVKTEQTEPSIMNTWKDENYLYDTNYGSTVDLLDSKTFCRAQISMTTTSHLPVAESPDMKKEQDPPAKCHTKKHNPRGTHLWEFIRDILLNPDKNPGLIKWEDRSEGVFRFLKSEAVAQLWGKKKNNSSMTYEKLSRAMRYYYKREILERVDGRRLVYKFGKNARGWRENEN
Procedure, shortened: as §1

SPI1 = SPI1 (Homo sapiens, UniProt P17947 1-270); settings: protein: recombinant; tags: N-terminal GST; dsDNA, one strand shown
Procedure, shortened: as §1

SPIB = SPIB (Homo sapiens, UniProt Q01892 1-262); settings: protein: recombinant; tags: N-terminal GST; dsDNA, one strand shown
Chain of SPIB (Q01892 whole entry): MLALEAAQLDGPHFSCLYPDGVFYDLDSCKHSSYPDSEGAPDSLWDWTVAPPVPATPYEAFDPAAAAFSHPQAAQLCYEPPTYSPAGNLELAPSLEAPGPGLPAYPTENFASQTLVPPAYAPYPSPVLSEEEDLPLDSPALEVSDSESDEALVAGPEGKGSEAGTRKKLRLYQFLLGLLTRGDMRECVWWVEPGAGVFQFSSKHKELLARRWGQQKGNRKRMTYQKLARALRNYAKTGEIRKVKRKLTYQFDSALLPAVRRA
Procedure, shortened: as §1

ELK3 = biological target: T6, ELK3 (Homo sapiens, UniProt P41970 1-407); settings: protein: recombinant; tags: N-terminal GST; dsDNA, one strand shown
T6 sequence: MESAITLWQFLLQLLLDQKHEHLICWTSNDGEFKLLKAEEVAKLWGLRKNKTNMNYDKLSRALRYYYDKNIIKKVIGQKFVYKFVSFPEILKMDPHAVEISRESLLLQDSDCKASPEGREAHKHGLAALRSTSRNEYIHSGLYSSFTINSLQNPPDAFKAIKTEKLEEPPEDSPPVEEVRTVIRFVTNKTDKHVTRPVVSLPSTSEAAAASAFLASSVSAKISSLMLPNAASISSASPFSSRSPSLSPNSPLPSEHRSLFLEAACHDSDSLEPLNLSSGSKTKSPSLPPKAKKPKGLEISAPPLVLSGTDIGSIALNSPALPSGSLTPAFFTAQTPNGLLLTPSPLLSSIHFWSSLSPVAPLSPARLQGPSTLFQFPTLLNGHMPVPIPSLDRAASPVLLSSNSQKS
Procedure, shortened: as §1

FEV = biological target: T7, FEV (Homo sapiens, UniProt Q99581 1-238); settings: protein: recombinant; tags: N-terminal GST; dsDNA, one strand shown
T7 sequence: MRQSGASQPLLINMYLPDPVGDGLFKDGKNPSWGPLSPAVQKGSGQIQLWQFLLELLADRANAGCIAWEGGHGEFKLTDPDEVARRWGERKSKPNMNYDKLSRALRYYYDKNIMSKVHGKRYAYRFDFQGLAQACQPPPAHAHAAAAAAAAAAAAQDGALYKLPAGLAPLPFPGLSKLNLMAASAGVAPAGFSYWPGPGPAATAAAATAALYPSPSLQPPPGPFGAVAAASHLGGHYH
Procedure, shortened: as §1

ETV5 = ETV5 (Homo sapiens, UniProt P41161 1-510); settings: protein: recombinant; tags: N-terminal GST; dsDNA, one strand shown
Chain of ETV5 (P41161 whole entry): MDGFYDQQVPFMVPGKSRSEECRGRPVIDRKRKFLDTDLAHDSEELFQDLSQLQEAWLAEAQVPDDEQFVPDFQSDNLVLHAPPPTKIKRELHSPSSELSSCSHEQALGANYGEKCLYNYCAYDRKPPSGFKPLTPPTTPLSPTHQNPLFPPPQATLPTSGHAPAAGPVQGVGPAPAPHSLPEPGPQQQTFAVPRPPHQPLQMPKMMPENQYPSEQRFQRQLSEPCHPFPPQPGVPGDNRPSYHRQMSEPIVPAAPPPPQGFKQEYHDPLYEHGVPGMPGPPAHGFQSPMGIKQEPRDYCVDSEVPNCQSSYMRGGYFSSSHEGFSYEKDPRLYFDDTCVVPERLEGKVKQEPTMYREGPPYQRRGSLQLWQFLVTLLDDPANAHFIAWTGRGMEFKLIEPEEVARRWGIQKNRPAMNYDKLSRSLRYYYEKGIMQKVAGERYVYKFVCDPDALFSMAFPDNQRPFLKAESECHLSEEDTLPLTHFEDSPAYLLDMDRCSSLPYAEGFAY
Procedure, shortened: as §1

HSF1 = HSF1 (Homo sapiens, UniProt Q00613 1-529); settings: protein: recombinant; tags: N-terminal GST; chain copies: 3; dsDNA, one strand shown
Chain of HSF1 (Q00613 whole entry): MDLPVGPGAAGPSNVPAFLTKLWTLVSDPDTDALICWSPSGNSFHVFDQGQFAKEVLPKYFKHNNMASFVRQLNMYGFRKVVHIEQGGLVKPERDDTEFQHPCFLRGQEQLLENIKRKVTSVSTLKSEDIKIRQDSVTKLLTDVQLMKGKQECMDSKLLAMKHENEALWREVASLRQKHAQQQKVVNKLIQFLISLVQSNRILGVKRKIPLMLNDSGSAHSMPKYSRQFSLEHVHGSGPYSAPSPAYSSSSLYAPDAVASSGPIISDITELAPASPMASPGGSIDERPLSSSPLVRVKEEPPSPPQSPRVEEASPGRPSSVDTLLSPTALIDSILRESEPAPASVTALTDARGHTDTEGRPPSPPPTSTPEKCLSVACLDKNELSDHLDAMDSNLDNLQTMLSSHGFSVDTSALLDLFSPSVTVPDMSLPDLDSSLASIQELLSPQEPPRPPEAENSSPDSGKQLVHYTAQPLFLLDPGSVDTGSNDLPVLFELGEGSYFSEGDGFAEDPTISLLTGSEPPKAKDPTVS
Procedure, shortened: as §1

SPIC = biological target: T8, SPIC (Homo sapiens, UniProt Q8N5J4 1-248); settings: protein: recombinant; tags: N-terminal GST; dsDNA, one strand shown
T8 sequence: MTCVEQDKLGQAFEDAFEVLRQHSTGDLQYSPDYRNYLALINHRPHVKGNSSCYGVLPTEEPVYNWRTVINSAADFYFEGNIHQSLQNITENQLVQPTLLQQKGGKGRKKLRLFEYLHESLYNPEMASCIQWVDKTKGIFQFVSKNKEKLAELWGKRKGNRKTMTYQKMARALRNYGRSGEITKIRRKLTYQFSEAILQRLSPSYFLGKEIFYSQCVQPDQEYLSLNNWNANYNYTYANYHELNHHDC
Procedure, shortened: as §1

ELF4 = ELF4 (Homo sapiens, UniProt Q99607 1-663); settings: protein: recombinant; tags: N-terminal GST; dsDNA, one strand shown
Chain of ELF4 (Q99607 whole entry): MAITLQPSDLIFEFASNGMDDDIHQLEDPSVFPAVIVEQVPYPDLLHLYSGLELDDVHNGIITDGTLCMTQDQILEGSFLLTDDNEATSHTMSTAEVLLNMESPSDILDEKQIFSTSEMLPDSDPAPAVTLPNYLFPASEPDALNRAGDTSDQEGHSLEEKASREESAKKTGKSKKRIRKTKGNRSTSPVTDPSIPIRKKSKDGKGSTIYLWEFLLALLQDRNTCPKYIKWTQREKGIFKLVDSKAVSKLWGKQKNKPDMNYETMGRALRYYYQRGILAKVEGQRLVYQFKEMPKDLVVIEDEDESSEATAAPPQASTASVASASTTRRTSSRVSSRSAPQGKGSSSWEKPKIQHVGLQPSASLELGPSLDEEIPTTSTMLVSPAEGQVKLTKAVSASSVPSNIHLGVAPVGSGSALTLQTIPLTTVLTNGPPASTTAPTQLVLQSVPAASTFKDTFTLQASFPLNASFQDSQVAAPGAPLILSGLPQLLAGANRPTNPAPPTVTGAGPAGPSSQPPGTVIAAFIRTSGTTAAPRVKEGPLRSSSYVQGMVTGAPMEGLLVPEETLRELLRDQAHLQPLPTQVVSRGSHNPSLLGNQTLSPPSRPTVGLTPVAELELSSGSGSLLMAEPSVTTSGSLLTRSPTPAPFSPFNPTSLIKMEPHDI
Procedure, shortened: as §1

ELK4 = biological target: T9, ELK4 (Homo sapiens, UniProt P28324-2 1-405); settings: protein: recombinant; tags: N-terminal GST; dsDNA, one strand shown
T9 sequence: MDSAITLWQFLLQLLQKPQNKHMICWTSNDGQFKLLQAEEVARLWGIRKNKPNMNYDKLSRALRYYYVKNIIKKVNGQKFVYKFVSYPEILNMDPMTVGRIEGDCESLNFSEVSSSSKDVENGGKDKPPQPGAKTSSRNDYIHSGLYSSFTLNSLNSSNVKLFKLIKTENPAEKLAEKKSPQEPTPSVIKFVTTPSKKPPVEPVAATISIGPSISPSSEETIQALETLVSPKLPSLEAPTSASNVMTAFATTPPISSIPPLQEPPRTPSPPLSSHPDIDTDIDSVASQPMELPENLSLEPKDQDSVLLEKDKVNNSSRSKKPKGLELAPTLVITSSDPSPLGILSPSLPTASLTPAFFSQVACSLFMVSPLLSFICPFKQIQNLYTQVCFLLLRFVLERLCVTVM
Procedure, shortened: as §1

ETV2 = biological target: T10, ETV2 (Homo sapiens, UniProt O00321 1-342); settings: protein: recombinant; tags: N-terminal GST; dsDNA, one strand shown
T10 sequence: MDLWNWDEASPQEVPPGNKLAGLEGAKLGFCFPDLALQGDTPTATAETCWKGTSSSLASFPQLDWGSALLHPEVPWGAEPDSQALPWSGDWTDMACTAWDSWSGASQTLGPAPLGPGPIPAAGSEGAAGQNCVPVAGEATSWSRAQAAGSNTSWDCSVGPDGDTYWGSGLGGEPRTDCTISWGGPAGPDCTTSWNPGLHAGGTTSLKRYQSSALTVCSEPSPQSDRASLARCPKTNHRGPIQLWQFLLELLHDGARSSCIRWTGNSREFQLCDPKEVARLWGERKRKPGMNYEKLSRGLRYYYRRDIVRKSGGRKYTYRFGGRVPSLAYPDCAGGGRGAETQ
Procedure, shortened: as §1

ELF3 = biological target: T11, ELF3 (Homo sapiens, UniProt P78545 1-371); settings: protein: recombinant; tags: N-terminal GST; dsDNA, one strand shown
T11 sequence: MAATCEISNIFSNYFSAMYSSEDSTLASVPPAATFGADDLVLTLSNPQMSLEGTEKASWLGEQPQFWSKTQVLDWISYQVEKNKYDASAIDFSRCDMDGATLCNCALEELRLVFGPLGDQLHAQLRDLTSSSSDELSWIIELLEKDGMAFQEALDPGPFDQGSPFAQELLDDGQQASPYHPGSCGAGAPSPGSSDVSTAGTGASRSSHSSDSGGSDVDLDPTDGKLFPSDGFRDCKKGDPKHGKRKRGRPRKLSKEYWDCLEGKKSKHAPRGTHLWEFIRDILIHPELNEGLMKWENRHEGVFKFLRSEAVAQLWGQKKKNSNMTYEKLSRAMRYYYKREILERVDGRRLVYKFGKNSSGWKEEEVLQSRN
Procedure, shortened: as §1

CRX = CRX (Homo sapiens, UniProt O43186 1-299); settings: protein: recombinant; tags: N-terminal GST; dsDNA, one strand shown
Chain of CRX (O43186 whole entry): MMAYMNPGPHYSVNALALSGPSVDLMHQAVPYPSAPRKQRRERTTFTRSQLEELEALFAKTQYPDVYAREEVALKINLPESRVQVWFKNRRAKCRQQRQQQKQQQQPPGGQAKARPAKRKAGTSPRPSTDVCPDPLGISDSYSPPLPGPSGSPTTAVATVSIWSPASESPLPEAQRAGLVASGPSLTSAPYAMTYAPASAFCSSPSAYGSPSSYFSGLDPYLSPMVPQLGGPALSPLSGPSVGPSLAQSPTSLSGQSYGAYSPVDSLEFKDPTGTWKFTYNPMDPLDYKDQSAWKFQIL
Procedure, shortened: as §1

ETV1 = ETV1 (Homo sapiens, UniProt P50549 1-477); settings: protein: recombinant; tags: N-terminal GST; dsDNA, one strand shown
Chain of ETV1 (P50549 whole entry): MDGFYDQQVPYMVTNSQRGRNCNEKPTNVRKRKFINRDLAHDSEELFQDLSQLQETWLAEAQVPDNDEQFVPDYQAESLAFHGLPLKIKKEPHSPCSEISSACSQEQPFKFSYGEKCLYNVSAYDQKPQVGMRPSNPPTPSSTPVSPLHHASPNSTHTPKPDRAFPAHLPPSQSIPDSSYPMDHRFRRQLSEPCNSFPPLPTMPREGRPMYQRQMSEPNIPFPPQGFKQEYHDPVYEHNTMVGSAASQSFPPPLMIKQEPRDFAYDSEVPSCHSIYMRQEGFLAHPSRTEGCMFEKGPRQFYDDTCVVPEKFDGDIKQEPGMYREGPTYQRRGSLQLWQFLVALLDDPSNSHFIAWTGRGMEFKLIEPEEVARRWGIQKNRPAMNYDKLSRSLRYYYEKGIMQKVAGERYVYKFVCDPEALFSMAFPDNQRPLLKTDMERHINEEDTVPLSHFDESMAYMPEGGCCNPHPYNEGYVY
Procedure, shortened: as §1

## CTTTGC
FLI1
  binding signal: 1.4 fold enrichment (6-mer frequency, TF over GST control)
ELK1
  binding signal: 1.29 fold enrichment (6-mer frequency, TF over GST control)
GABPA
  binding signal: 1.39 fold enrichment (6-mer frequency, TF over GST control)
ERG
  binding signal: 1.46 fold enrichment (6-mer frequency, TF over GST control)
ELF1
  binding signal: 1.32 fold enrichment (6-mer frequency, TF over GST control)
EHF
  binding signal: 1.32 fold enrichment (6-mer frequency, TF over GST control)
SPI1
  binding signal: 1.21 fold enrichment (6-mer frequency, TF over GST control)
SPIB
  binding signal: 1.32 fold enrichment (6-mer frequency, TF over GST control)
ELK3
  binding signal: 1.33 fold enrichment (6-mer frequency, TF over GST control)
FEV
  binding signal: 1.19 fold enrichment (6-mer frequency, TF over GST control)
ETV5
  binding signal: 1.32 fold enrichment (6-mer frequency, TF over GST control)
HSF1
  binding signal: 1.25 fold enrichment (6-mer frequency, TF over GST control)
SPIC
  binding signal: 1.45 fold enrichment (6-mer frequency, TF over GST control)
ELF4
  binding signal: 1.36 fold enrichment (6-mer frequency, TF over GST control)
ELK4
  binding signal: 1.32 fold enrichment (6-mer frequency, TF over GST control)
ETV2
  binding signal: 1.4 fold enrichment (6-mer frequency, TF over GST control)
ELF3
  binding signal: 1.46 fold enrichment (6-mer frequency, TF over GST control)
CRX
  binding signal: 1.33 fold enrichment (6-mer frequency, TF over GST control)
ETV1
  binding signal: 1.35 fold enrichment (6-mer frequency, TF over GST control)
